Reference: PubChem BioAssay AID493065 (National Center for Advancing Translational Sciences (NCATS), 2011)
The other results are listed elsewhere or left out. Inconclusive results are not listed. Values without a mark were called inactive. Calls of active or inactive are those of the source. The call rests on the fitted dose curve; in most records, active means well fitted activation curve with a large enough effect; inconclusive means small, poorly fitted or top-dose-only effect; inactive means flat fitted curve, though single readings scatter.

Test: Parental Cell Counter Screen Assay for Epigenetic Modulators: Hit Validation
Details: mouse c127i parental cells, 30 h; Potency: fluorescent cell count; fluorescent cell count: active compounds read high, concentration not given here
Description: NIH Molecular Libraries Screening Centers Network [MLSCN] NIH Chemical Genomics Center [NCGC] MLSCN Grant: 1 X01 MH079860-01 Assay Provider: Elisabeth D. Martinez, University of Texas SW Medical Center NCGC Assay Overview: This assay is a counter screen for the Locus Derepression (LDR) assay (PubChem AID 1865). The LDR assay detects the derepression of a GFP reporter that is stably integrated in a region of the genome of murine c127i mammary cells that is presumably silenced. Compounds that cause derepression of the locus to express GFP are identified by enumerating GFP positive cells using a laser-scanning microplate cytometer. […] Compounds active in the parental c127i cells are likely fluorescent.
NCGC Assay Protocol Summary: Three hundred cells in 5 uL per well were dispensed into black, clear-bottom 1536-well plates. Twenty-three nL compound was transferred to the assay plate and cells were incubated 30 hours at 37 C. Medium was removed, cells were washed two times with PBS, and fluorescent cells were enumerated as objects between the sizes of 20 to 120 um width and depth using a laser-scanning microplate imager (Acumen Explorer Ex3, TTP Labtech). For further details, see Johnson, RL, Huang, W, Jadhav, A, Austin, CP, Inglese, J, Martinez, ED (2008). A quantitative high-throughput screen identifies potential epigenetic modulators of gene expression. Anal Biochem 375: 237-48.

Row | Compound | fluorescent cell count | Potency
1 | Cc1ccc(/C=N/NC(=S)Nc2cccc(S(=O)(=O)N(C)C)c2)o1 | 2% | –
2 | Cc1cccn2c(=O)c(/C=C3\SC(=S)N(CC(C)C)C3=O)c(NCCCOC(C)C)nc12 | – | 2510 nM (active)
